Shown are actives, neighbours in structure and some others; about 9.6% of the full set was active somewhere.
INS promoter inh: inhibitors of insulin promoter-driven GFP, primary screen, imaging, TRM-6 cells (human fetal islet line), eGFP reporter, cell count; reporter expression induced with tamoxifen; inhibition, % at 2 µM; 0.9% of 130,000 active; AID 1273, 2008;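 active means inhibition above the mean plus 3 SD, with well images judged a real hit on visual review, cut at about 60% in these data, passing the limit was not always enough; inconclusive means inhibition over the cutoff but images rejected on review; inactive means inhibition not above the cutoff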
Autophagy mod: autophagy modulators in MEF cells, primary screen, imaging, high-content, MEF GFP-LC3 | calls only at 10 µM (by protocol) | MEF GFP-LC3 puncta imaging; test concentration mostly 10 µM | AID 463193, 2010 | 0.98% of 190,000 active;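 active means percentage of spot-positive cells more than 3 SD above its plate mean, without a fluorescence outlier flag or 80% toxicity; inconclusive means no clear call, values can overlap the other calls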
PTEN del growth: growth suppression of PTEN-null HCT116, primary screen, cell-based, CellTiter-Glo | HCT116 PTEN-null viability, 60 h; hits give low values | viability, % at 10 µM | 1.2% of 140,000 active | AID 827, 2007;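 active means viability at or below a set limit, 4 SD under the median of all tested compounds, cut at about 3.7% in these data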;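 further: PTEN knockout HCT116 line with beta catenin targeted HCT116 as companion control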
HCT116 bCat-KO: primary screen for growth suppressors in beta-catenin knockout HCT116 cells (colon tumor, human) | 1.5% of 140,000 active | HCT116 beta-catenin knockout viability, CellTiter-Glo, 60 h; hits give low values | viability, % at 10 µM | AID 818, 2007;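 active means viability at or under a set limit, the compound median less 4 SD, cut at about 6% in these data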
Insulin prom up: insulin promoter activators in MIN6 cells, imaging, high-content screening, mouse beta cells. MIN6 insulin promoter-GFP reporter; hits give high values. z-score at 5 µM. AID 1625, 2009. 0.3% of 190,000 active;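 active means z-score above 3 at 5 µM with at least 500 cells counted in the well; inconclusive means wells under 500 cells, flagged as cytotoxic or low count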
L major viab: Leishmania major promastigote growth inhibition, primary screen; Leishmania major promastigotes, resazurin fluorescence viability; inhibition, % at 10 µM; 9% of 200,000 active; AID 1063, 2008; in the data active means inhibition above about 50%;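 further: promastigotes grown with compound for 44 hours at 28 °C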
A number is an active result; – = inactive; ? = inconclusive; · = no result shown; + = active, no number.

SMILES | INS promoter inh | Autophagy mod | PTEN del growth | HCT116 bCat-KO | Insulin prom up | L major viab
c1ccc2c(c1)nc(N1CCCCC1)c1ccccc12 | · | · | · | · | – | ·
COc1ccc(/C=C/C(O)=C2/C(=O)NC3(C)CC2c2ccccc2O3)c(OC)c1OC (centres undefined) | – | – | · | · | – | –
Clc1ccccc1OCCn1ccnc1 | – | – | – | – | – | –
CC1=NN(c2ccc(C(=O)O)cc2)C(=O)/C1=C\c1ccc(OC(=O)c2cccs2)cc1 | · | – | · | · | – | –
NC(=O)c1oc2ccccc2c1NC(=O)c1ccccc1 | – | – | – | – | – | –
COc1cccc(CNCCc2c[nH]c3ccccc23)c1OCc1ccc(F)cc1 | – | – | 1.2 | 1.4 | – | 100
CCOC(=O)c1c(NC(=O)c2cc3n(n2)C(C(F)(F)F)CC(c2cccs2)N3)sc(C)c1C (centres undefined) | · | – | 1.0 | 1.5 | – | –
CCC(Oc1ccccc1)C(=O)Nc1ccc(-c2nnc(-c3ccco3)o2)cc1 (centres undefined) | – | – | – | – | – | 94
FC(F)Oc1ccc(NC(=S)N2CCc3ccccc32)cc1 | – | – | · | · | – | –
Cc1ccc(Cl)cc1NC(=O)C(NS(=O)(=O)c1cccs1)c1ccccc1 (centres undefined) | – | – | – | – | – | –
COc1ccc(NC(=S)NCCc2c(C)[nH]c3ccc(OC)cc23)cc1 | – | – | · | · | – | 62
O=C(c1cccc(F)c1)N1CCC(N2CCCCCC2)CC1 | – | – | – | – | – | 87.4
CCOC(=O)CN1C(=O)N[C@@H](c2ccccc2)C(C(C)=O)=C1C | 60.0 | – | – | – | · | –
O=C(N/N=C/c1ccccn1)c1ccc(NC(=O)c2cccc([N+](=O)[O-])c2)cc1 | – | – | · | · | – | –
Cc1ccc(/C=C/C(=O)c2cc(Br)ccc2OC(=O)c2ccco2)cc1 | – | – | – | – | – | 87
CCOC(=O)/C=C/C(=O)OCC(=O)NCc1ccccc1 | – | – | – | – | – | 54.8
COc1ccc(NC(=O)CC(c2ccc(F)cc2)c2ccc(OC)cc2)cc1 (centres undefined) | · | – | – | – | – | –
Cc1cccc2cc(CN(CC3CCCO3)C(=S)Nc3ccccc3)c(=O)[nH]c12 (centres undefined) | – | – | – | – | – | 71
CC1=[N+](C)c2c(ccc3cccnc23)C1(C)C | · | – | · | · | – | 98
Cc1ccc(S(=O)(=O)c2ccc(C)cc2)cc1 | – | – | · | – | – | –
Cc1ccc(C(NC(=O)C2CCCCC2)c2c(O)ccc3ccccc23)cc1 (centres undefined) | · | – | – | – | – | 97
CC1CCCCN1C(=O)C(Cc1ccccc1)N1C(=O)C2CCCCC2C1=O (centres undefined) | – | – | – | – | – | 61.6
C(=C\c1ccccc1)/CN1CCN(C(c2ccccc2)c2ccccc2)CC1 | – | – | – | – | · | –
CCCc1nc2ccccc2n1CC(O)COc1ccc(NC(C)=O)cc1 (centres undefined) | ? | – | · | · | – | –
O=C(NNc1nc2cc3c(cc2s1)OCO3)c1ccc(F)cc1 | – | – | – | – | – | 77
SMILES | INS promoter inh | Autophagy mod | PTEN del growth | HCT116 bCat-KO | Insulin prom up | L major viab
O=C(CC12CC3CC(CC(C3)C1)C2)NC(=S)N1CCCCC1 | · | – | – | – | – | –
O=C(Nc1nc2ccccc2n1CCOc1ccc(Cl)cc1)c1ccco1 | · | – | – | 5.4 | – | 89.8
O=S(=O)(c1cccc(Cl)c1Cl)N1CCCCC1 | – | – | – | – | – | –
COc1cc(COCC(O)CN2CCN(CCN3C(=O)c4cccc5cccc(c45)C3=O)CC2)cc(OC)c1OC (centres undefined) | – | – | – | – | – | –
CCCN1C2CCCC1CC(NC(=O)c1ccccc1OCC)C2 (centres undefined) | – | – | – | – | – | –
Cc1ccc([N+](=O)[O-])cc1NC(=S)NC(=O)c1cccnc1 | · | – | · | · | – | –
O=C(Nc1ccccc1)Nc1nnc(CSCc2ccccc2Cl)s1 | – | – | – | – | – | –
CCN(CC)CCN1C(=O)C(=O)/C(=C(/O)c2c(C)[nH]c(C(=O)OC)c2C)C1c1cccs1 (centres undefined) | – | – | – | – | – | –
COC(=O)c1cccc(Oc2cccc(Cl)n2)c1 | · | – | · | · | – | –
CNc1nc(SC)nc2ccccc12 | · | – | · | · | – | –
COc1ccc(/C=C/c2c([N+](=O)[O-])c(=O)n(C)c(=O)n2C)cc1O | – | – | – | – | – | 90
CN1CCN(c2ccc(S(=O)(=O)N3CCCCC3)cc2NC(=O)c2ccc3ccccc3c2)CC1 | – | – | 1.4 | 2.3 | – | –
O=C(CSc1n[nH]c(=O)[nH]c1=O)N/N=C/c1ccccc1 | – | – | – | – | – | 56
CCCn1c(=N)n(CC(=O)C(C)(C)C)c2ccccc21 | · | – | – | – | – | 81
CCOc1nc(Nc2ccc(OC)c(Cl)c2)nc(N2CCN(c3ccc(OC)cc3)CC2)n1 | – | – | – | – | – | 71.8
Cc1nc(NC(=O)COC(=O)CCC(=O)c2cccs2)c(Cl)cc1Cl | – | – | – | – | – | –
CC1CCN(c2nc(-c3cccnc3)nc3scc(-c4ccccc4)c23)CC1 | – | – | – | – | – | –
Cc1cc(N2CCCCC2)nc2ccc(NC(=O)c3ccc(Br)o3)cc12 | – | – | – | – | – | 93.7
O=[N+]([O-])c1cccc(-c2nc(-c3cccs3)c(-c3cccs3)[nH]2)c1 | – | – | – | – | – | –
Cc1ccc(OCCn2c(CCCO)nc3ccccc32)cc1 | – | – | – | – | – | 54
COCCCN(C(=S)NC(=O)c1ccc(Br)cc1)c1c(N)n(Cc2ccccc2)c(=O)[nH]c1=O | · | – | · | · | – | –
Cc1cc(C(=O)N2CCOCC2)n(-c2ccccc2)n1 | · | – | – | – | – | –
CN1CCN(c2ccc(Cl)cc2NS(=O)(=O)c2ccccc2Cl)CC1 | – | – | – | – | – | 99.5
Cc1cc(C)n2c(SCC(=O)NCc3ccco3)nnc2n1 | · | – | – | – | – | –
COC(=O)Nc1nc(-c2ccccc2)c(C(=O)c2ccc(Cl)cc2)s1 | – | – | – | – | – | –
SMILES | INS promoter inh | Autophagy mod | PTEN del growth | HCT116 bCat-KO | Insulin prom up | L major viab
O=C1CN(C(=O)COc2ccc(Br)cc2)c2ccccc2N1 | · | – | · | · | – | –
CCOc1cccc(N(C(=O)C2COc3ccccc3O2)C(C(=O)NC2CCCCC2)c2ccc(O)cc2)c1 (centres undefined) | – | – | – | – | – | 82
Cc1c(Cl)cccc1-n1c(SCC(=O)NCc2ccccc2Cl)nnc1-c1ccncc1 | – | – | – | – | – | 100
COCCNC(=O)C1CC2Cn3c(nc4cc(C)c(C)cc43)C2N1C (centres undefined) | · | · | · | · | – | ·
C=CCn1c2ccccc2n2nc(C)c(=O)nc12 | 81.2 | – | – | – | – | –
COc1ccc(C(=O)CC(c2ccccc2)S(=O)(=O)c2ccc(C)cc2)cc1 (centres undefined) | – | – | – | – | – | –
CCOc1ccc(-c2c[n+]3c(n2-c2ccccc2)CCCCC3)cc1 | · | – | – | – | ? | 100
FC(F)Sc1ccc(-n2c(-c3ccc(Cl)cc3)c[n+]3c2CCC3)cc1 | · | – | · | · | – | –
COc1ccc(NC(=O)c2ccc(-c3ccccc3)cc2)cc1NS(=O)(=O)c1ccc(F)cc1 | – | – | – | – | – | 91
Cc1ccc(Cn2ccc(NC(=O)c3nn(C)cc3[N+](=O)[O-])n2)cc1 | · | – | 2.6 | 5.0 | – | –
